{
  "source": "the supplement of paper PMC4466140",
  "binders": {"B1": {"name": "unnamed (peptide)", "chain": "PPIPNAPLSPAPAVP"}},
  "assay_in_all_cases": "SPOT peptide array binding signal intensity (averaged, normalized) (arbitrary units (background-subtracted, floor 0; scale differs between SH3 domains)); higher = stronger binding of the SH3 domain to the peptide",
  "key": {"AgAbp1": {"target": "AgAbp1", "method_in_brief": "(§1)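 Cellulose membranes carried synthetic 15-mer peptides with cysteines swapped for serines. These were incubated overnight at 4°C with 10 μg/ml of GST-fused SH3 domains from four yeast species in TBS-based blocking buffer. Binding signal, detected with anti-GST antibody and quantified in Genespotter, is the normalized, background-subtracted spot intensity averaged over replicates, in arbitrary units specific to each domain.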"}, "AgBbc1": {"target": "AgBbc1", "method_in_brief": "as §1"}, "AgBem1-D1": {"target": "AgBem1-D1", "method_in_brief": "as §1"}, "AgBzz1-D1": {"target": "AgBzz1-D1", "method_in_brief": "as §1"}, "AgBzz1-D2": {"target": "AgBzz1-D2", "method_in_brief": "as §1"}, "AgCyk3": {"target": "AgCyk3", "method_in_brief": "as §1"}, "AgFus1": {"target": "AgFus1", "method_in_brief": "as §1"}, "AgHof1": {"target": "AgHof1", "method_in_brief": "as §1"}, "AgHse1": {"target": "AgHse1", "method_in_brief": "as §1"}, "AgLsb1": {"target": "AgLsb1", "method_in_brief": "as §1"}, "AgLsb4": {"target": "AgLsb4", "method_in_brief": "as §1"}, "AgMyo5": {"target": "AgMyo5", "method_in_brief": "as §1"}, "AgNbp2": {"target": "AgNbp2", "method_in_brief": "as §1"}, "AgRvs167": {"target": "AgRvs167", "method_in_brief": "as §1"}, "AgSho1": {"target": "AgSho1", "method_in_brief": "as §1"}, "AgSla1-D1-D2": {"target": "AgSla1-D1-D2", "method_in_brief": "as §1"}, "AgSla1-D3": {"target": "AgSla1-D3", "method_in_brief": "as §1"}, "CaAbp1-D1": {"target": "CaAbp1-D1", "method_in_brief": "as §1"}, "CaAbp1-D2": {"target": "CaAbp1-D2", "method_in_brief": "as §1"}, "CaBbc1": {"target": "CaBbc1", "method_in_brief": "as §1"}, "CaBem1-D1": {"target": "CaBem1-D1", "method_in_brief": "as §1"}, "CaBzz1-D1": {"target": "CaBzz1-D1", "method_in_brief": "as §1"}, "CaBzz1-D2": {"target": "CaBzz1-D2", "method_in_brief": "as §1"}, "CaCyk3": {"target": "CaCyk3", "method_in_brief": "as §1"}, "CaFus1": {"target": "CaFus1", "method_in_brief": "as §1"}, "CaHof1": {"target": "CaHof1", "method_in_brief": "as §1"}, "CaHse1": {"target": "CaHse1", "method_in_brief": "as §1"}, "CaLsb1": {"target": "CaLsb1", "method_in_brief": "as §1"}, "CaLsb4": {"target": "CaLsb4", "method_in_brief": "as §1"}, "CaMyo5": {"target": "CaMyo5", "method_in_brief": "as §1"}, "CaNbp2": {"target": "CaNbp2", "method_in_brief": "as §1"}, "CaRvs167": {"target": "CaRvs167", "method_in_brief": "as §1"}, "CaRvs167-3": {"target": "CaRvs167-3", "method_in_brief": "as §1"}, "CaSho1": {"target": "CaSho1", "method_in_brief": "as §1"}, "CaSla1-D1-D2": {"target": "CaSla1-D1-D2", "method_in_brief": "as §1"}, "CaSla1-D3": {"target": "CaSla1-D3", "method_in_brief": "as §1"}, "ScAbp1": {"target": "ScAbp1", "method_in_brief": "as §1"}, "ScBbc1": {"target": "ScBbc1", "method_in_brief": "as §1"}, "ScBem1-D1": {"target": "ScBem1-D1", "method_in_brief": "as §1"}, "ScBzz1-D1": {"target": "ScBzz1-D1", "method_in_brief": "as §1"}, "ScBzz1-D2": {"target": "ScBzz1-D2", "method_in_brief": "as §1"}, "ScCyk3": {"target": "ScCyk3", "method_in_brief": "as §1"}, "ScFus1": {"target": "ScFus1", "method_in_brief": "as §1"}, "ScHof1": {"target": "ScHof1", "method_in_brief": "as §1"}, "ScHse1": {"target": "ScHse1", "method_in_brief": "as §1"}, "ScLsb1": {"target": "ScLsb1", "method_in_brief": "as §1"}, "ScLsb2": {"target": "ScLsb2", "method_in_brief": "as §1"}, "ScLsb3": {"target": "ScLsb3", "method_in_brief": "as §1"}, "ScLsb4": {"target": "ScLsb4", "method_in_brief": "as §1"}, "ScMyo3": {"target": "ScMyo3", "method_in_brief": "as §1"}, "ScMyo5": {"target": "ScMyo5", "method_in_brief": "as §1"}, "ScNbp2": {"target": "ScNbp2", "method_in_brief": "as §1"}, "ScPex13": {"target": "ScPex13", "method_in_brief": "as §1"}, "ScRvs167": {"target": "ScRvs167", "method_in_brief": "as §1"}, "ScSho1": {"target": "ScSho1", "method_in_brief": "as §1"}, "ScSla1-D1-D2": {"target": "ScSla1-D1-D2", "method_in_brief": "as §1"}, "ScSla1-D3": {"target": "ScSla1-D3", "method_in_brief": "as §1"}, "SpAbp1-D1": {"target": "SpAbp1-D1", "method_in_brief": "as §1"}, "SpBbc1": {"target": "SpBbc1", "method_in_brief": "as §1"}, "SpBzz1-D1": {"target": "SpBzz1-D1", "method_in_brief": "as §1"}},
  "data": [
    {"binder": "B1", "values": [
      {"measurement": "SPOT peptide array binding signal intensity", "setting": "AgAbp1", "result": 1},
      {"measurement": "SPOT peptide array binding signal intensity", "setting": "AgBbc1", "result": "≤ 0"},
      {"measurement": "SPOT peptide array binding signal intensity", "setting": "AgBem1-D1", "result": 18.5},
      {"measurement": "SPOT peptide array binding signal intensity", "setting": "AgBzz1-D1", "result": "≤ 0"},
      {"measurement": "SPOT peptide array binding signal intensity", "setting": "AgBzz1-D2", "result": "≤ 0"},
      {"measurement": "SPOT peptide array binding signal intensity", "setting": "AgCyk3", "result": "≤ 0"},
      {"measurement": "SPOT peptide array binding signal intensity", "setting": "AgFus1", "result": 2},
      {"measurement": "SPOT peptide array binding signal intensity", "setting": "AgHof1", "result": 1},
      {"measurement": "SPOT peptide array binding signal intensity", "setting": "AgHse1", "result": 2.5},
      {"measurement": "SPOT peptide array binding signal intensity", "setting": "AgLsb1", "result": 3},
      {"measurement": "SPOT peptide array binding signal intensity", "setting": "AgLsb4", "result": 9},
      {"measurement": "SPOT peptide array binding signal intensity", "setting": "AgMyo5", "result": 1300},
      {"measurement": "SPOT peptide array binding signal intensity", "setting": "AgNbp2", "result": 3.5},
      {"measurement": "SPOT peptide array binding signal intensity", "setting": "AgRvs167", "result": 0.167},
      {"measurement": "SPOT peptide array binding signal intensity", "setting": "AgSho1", "result": "≤ 0"},
      {"measurement": "SPOT peptide array binding signal intensity", "setting": "AgSla1-D1-D2", "result": 1},
      {"measurement": "SPOT peptide array binding signal intensity", "setting": "AgSla1-D3", "result": "≤ 0"},
      {"measurement": "SPOT peptide array binding signal intensity", "setting": "CaAbp1-D1", "result": "≤ 0"},
      {"measurement": "SPOT peptide array binding signal intensity", "setting": "CaAbp1-D2", "result": "≤ 0"},
      {"measurement": "SPOT peptide array binding signal intensity", "setting": "CaBbc1", "result": 2},
      {"measurement": "SPOT peptide array binding signal intensity", "setting": "CaBem1-D1", "result": 7},
      {"measurement": "SPOT peptide array binding signal intensity", "setting": "CaBzz1-D1", "result": "≤ 0"},
      {"measurement": "SPOT peptide array binding signal intensity", "setting": "CaBzz1-D2", "result": 10.5},
      {"measurement": "SPOT peptide array binding signal intensity", "setting": "CaCyk3", "result": "≤ 0"},
      {"measurement": "SPOT peptide array binding signal intensity", "setting": "CaFus1", "result": 59},
      {"measurement": "SPOT peptide array binding signal intensity", "setting": "CaHof1", "result": "≤ 0"},
      {"measurement": "SPOT peptide array binding signal intensity", "setting": "CaHse1", "result": 0.5},
      {"measurement": "SPOT peptide array binding signal intensity", "setting": "CaLsb1", "result": "≤ 0"},
      {"measurement": "SPOT peptide array binding signal intensity", "setting": "CaLsb4", "result": "≤ 0"},
      {"measurement": "SPOT peptide array binding signal intensity", "setting": "CaMyo5", "result": 952},
      {"measurement": "SPOT peptide array binding signal intensity", "setting": "CaNbp2", "result": 15.5},
      {"measurement": "SPOT peptide array binding signal intensity", "setting": "CaRvs167", "result": "≤ 0"},
      {"measurement": "SPOT peptide array binding signal intensity", "setting": "CaRvs167-3", "result": 2.5},
      {"measurement": "SPOT peptide array binding signal intensity", "setting": "CaSho1", "result": 9},
      {"measurement": "SPOT peptide array binding signal intensity", "setting": "CaSla1-D1-D2", "result": "≤ 0"},
      {"measurement": "SPOT peptide array binding signal intensity", "setting": "CaSla1-D3", "result": "≤ 0"},
      {"measurement": "SPOT peptide array binding signal intensity", "setting": "ScAbp1", "result": 0.5},
      {"measurement": "SPOT peptide array binding signal intensity", "setting": "ScBbc1", "result": "≤ 0"},
      {"measurement": "SPOT peptide array binding signal intensity", "setting": "ScBem1-D1", "result": "≤ 0"},
      {"measurement": "SPOT peptide array binding signal intensity", "setting": "ScBzz1-D1", "result": 4},
      {"measurement": "SPOT peptide array binding signal intensity", "setting": "ScBzz1-D2", "result": 7.5},
      {"measurement": "SPOT peptide array binding signal intensity", "setting": "ScCyk3", "result": 2.5},
      {"measurement": "SPOT peptide array binding signal intensity", "setting": "ScFus1", "result": "≤ 0"},
      {"measurement": "SPOT peptide array binding signal intensity", "setting": "ScHof1", "result": "≤ 0"},
      {"measurement": "SPOT peptide array binding signal intensity", "setting": "ScHse1", "result": 1.5},
      {"measurement": "SPOT peptide array binding signal intensity", "setting": "ScLsb1", "result": 2.5},
      {"measurement": "SPOT peptide array binding signal intensity", "setting": "ScLsb2", "result": 4.5},
      {"measurement": "SPOT peptide array binding signal intensity", "setting": "ScLsb3", "result": "≤ 0"},
      {"measurement": "SPOT peptide array binding signal intensity", "setting": "ScLsb4", "result": "≤ 0"},
      {"measurement": "SPOT peptide array binding signal intensity", "setting": "ScMyo3", "result": 2660},
      {"measurement": "SPOT peptide array binding signal intensity", "setting": "ScMyo5", "result": 1550},
      {"measurement": "SPOT peptide array binding signal intensity", "setting": "ScNbp2", "result": 7.5},
      {"measurement": "SPOT peptide array binding signal intensity", "setting": "ScPex13", "result": "7.63e-06"},
      {"measurement": "SPOT peptide array binding signal intensity", "setting": "ScRvs167", "result": "≤ 0"},
      {"measurement": "SPOT peptide array binding signal intensity", "setting": "ScSho1", "result": "≤ 0"},
      {"measurement": "SPOT peptide array binding signal intensity", "setting": "ScSla1-D1-D2", "result": "≤ 0"},
      {"measurement": "SPOT peptide array binding signal intensity", "setting": "ScSla1-D3", "result": 1.25},
      {"measurement": "SPOT peptide array binding signal intensity", "setting": "SpAbp1-D1", "result": "≤ 0"},
      {"measurement": "SPOT peptide array binding signal intensity", "setting": "SpBbc1", "result": 0.5},
      {"measurement": "SPOT peptide array binding signal intensity", "setting": "SpBzz1-D1", "result": "≤ 0"}
    ]}
  ]
}
